About 7,900 targets were measured; listed, in parts, are those with a hit and a random draw of the rest. About 0.6% of all pairs of compound and target were hits. Unmarked numbers belong to inactive results.

UniProt P51956, sequence (P51956 whole entry, looked up): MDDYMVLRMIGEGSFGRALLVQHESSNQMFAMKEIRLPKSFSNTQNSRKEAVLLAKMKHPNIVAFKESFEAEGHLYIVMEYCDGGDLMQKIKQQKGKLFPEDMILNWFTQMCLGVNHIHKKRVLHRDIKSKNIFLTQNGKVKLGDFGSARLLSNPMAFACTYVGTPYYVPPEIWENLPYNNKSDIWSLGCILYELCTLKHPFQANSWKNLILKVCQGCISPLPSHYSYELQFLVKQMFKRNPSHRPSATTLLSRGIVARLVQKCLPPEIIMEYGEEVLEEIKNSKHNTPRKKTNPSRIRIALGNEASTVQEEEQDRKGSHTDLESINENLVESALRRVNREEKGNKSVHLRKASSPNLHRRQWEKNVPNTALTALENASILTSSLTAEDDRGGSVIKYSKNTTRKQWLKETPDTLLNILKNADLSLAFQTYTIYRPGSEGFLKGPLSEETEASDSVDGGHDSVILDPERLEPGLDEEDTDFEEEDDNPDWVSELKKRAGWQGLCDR
UniProt O43847, sequence (O43847 whole entry, looked up): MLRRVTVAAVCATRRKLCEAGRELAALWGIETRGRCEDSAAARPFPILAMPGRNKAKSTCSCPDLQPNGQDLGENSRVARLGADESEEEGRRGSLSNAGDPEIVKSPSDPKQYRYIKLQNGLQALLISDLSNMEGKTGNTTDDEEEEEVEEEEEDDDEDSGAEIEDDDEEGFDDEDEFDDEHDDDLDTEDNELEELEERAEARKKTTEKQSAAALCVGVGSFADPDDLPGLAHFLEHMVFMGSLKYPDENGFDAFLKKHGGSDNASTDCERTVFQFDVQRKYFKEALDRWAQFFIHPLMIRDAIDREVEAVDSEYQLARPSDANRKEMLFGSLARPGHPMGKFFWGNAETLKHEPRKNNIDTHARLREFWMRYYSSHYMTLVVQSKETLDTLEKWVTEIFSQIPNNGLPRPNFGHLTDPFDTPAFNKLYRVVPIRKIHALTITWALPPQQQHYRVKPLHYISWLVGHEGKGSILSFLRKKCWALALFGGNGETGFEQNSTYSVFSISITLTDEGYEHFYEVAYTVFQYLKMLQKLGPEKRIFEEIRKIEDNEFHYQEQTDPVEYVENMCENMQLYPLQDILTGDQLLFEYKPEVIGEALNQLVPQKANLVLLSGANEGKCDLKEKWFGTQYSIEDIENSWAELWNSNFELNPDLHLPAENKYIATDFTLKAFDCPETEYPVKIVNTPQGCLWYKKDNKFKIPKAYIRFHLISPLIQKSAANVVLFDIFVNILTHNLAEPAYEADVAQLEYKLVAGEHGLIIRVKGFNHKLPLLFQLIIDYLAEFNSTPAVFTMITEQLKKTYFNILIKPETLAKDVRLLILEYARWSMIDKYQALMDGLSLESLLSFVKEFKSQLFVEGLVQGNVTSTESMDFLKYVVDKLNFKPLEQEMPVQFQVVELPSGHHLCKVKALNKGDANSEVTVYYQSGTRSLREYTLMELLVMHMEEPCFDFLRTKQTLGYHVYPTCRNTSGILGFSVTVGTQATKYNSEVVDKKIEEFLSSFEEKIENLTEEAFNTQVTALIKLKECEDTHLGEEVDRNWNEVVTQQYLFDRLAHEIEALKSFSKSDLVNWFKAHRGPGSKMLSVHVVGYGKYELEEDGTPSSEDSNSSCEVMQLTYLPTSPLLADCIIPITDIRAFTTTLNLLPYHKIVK
UniProt Q12986, sequence (Q12986 whole entry, looked up): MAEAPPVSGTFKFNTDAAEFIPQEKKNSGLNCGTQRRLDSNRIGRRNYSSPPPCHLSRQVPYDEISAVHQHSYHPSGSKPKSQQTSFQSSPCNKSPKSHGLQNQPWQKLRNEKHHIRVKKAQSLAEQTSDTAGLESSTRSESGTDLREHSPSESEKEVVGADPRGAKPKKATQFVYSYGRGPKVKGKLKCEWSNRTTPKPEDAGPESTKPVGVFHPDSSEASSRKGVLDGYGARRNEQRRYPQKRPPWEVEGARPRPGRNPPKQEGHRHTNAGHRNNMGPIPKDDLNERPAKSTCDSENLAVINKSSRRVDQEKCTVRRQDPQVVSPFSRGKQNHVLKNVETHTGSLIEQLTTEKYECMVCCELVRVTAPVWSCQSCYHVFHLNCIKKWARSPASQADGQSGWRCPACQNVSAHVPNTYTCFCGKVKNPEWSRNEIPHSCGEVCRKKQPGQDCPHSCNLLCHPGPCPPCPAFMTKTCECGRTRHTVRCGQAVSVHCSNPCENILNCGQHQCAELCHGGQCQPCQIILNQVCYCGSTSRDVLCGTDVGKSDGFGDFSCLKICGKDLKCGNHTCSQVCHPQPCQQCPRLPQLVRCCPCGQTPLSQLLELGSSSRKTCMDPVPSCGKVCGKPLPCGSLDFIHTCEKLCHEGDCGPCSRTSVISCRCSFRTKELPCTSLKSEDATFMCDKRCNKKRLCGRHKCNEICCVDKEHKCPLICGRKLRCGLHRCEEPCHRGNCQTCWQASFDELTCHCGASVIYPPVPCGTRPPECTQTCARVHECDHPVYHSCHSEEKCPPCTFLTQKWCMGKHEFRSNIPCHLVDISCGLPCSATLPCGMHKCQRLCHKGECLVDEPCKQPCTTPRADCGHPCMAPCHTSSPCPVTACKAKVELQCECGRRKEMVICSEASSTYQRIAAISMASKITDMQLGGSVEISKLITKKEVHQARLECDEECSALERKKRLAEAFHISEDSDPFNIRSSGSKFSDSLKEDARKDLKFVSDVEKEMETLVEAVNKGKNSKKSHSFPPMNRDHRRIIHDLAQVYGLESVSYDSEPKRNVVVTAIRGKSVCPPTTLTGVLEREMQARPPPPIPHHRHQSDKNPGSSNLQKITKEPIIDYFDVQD
UniProt O75607, sequence (O75607 whole entry, looked up): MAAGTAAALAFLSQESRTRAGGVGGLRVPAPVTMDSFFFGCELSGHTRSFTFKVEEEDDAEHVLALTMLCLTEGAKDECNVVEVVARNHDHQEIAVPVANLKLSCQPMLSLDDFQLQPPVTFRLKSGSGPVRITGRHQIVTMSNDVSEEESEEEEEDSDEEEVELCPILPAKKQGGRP
UniProt P04181, sequence (P04181 whole entry, looked up): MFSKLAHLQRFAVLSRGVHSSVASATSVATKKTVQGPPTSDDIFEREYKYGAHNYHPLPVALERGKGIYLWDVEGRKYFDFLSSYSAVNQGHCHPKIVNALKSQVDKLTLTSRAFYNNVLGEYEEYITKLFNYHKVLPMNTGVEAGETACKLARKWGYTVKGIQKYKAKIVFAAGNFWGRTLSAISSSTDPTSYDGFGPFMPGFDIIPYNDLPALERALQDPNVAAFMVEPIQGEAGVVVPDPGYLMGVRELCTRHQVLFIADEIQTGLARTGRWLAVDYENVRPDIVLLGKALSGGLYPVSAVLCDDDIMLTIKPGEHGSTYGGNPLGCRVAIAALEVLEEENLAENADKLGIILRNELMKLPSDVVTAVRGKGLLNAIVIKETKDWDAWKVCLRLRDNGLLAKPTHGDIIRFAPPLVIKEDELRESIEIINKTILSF
UniProt Q9UK23, sequence (Q9UK23 whole entry, looked up): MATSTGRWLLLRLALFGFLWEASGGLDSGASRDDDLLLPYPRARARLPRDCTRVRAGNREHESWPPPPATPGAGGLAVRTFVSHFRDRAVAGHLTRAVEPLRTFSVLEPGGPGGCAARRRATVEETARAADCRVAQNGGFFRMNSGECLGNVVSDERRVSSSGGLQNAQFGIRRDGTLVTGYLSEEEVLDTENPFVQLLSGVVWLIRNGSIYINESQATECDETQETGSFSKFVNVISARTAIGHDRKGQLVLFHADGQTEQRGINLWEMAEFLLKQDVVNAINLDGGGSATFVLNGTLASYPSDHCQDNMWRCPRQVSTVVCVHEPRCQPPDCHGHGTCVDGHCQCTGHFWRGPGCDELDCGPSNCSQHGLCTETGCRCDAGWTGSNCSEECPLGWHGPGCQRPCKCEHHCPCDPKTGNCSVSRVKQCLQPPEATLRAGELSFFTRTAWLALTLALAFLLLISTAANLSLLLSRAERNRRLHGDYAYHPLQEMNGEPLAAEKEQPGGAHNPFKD
UniProt Q9UI09, sequence (Q9UI09 whole entry, looked up): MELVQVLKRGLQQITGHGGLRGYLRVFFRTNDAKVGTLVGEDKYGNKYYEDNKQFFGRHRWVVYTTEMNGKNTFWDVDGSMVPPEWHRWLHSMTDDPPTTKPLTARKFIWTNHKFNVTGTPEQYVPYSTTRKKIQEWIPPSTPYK
UniProt Q9Y5B8, sequence (Q9Y5B8 whole entry, looked up): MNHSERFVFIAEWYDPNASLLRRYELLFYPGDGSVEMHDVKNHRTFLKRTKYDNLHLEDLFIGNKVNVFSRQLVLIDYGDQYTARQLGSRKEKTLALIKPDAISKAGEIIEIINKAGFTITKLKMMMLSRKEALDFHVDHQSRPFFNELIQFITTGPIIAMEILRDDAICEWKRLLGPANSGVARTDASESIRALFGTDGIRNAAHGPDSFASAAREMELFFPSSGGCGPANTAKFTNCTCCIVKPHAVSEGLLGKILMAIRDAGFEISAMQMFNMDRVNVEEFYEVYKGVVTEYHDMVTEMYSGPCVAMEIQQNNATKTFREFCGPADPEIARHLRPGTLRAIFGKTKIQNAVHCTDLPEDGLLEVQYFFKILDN
UniProt Q9Y605, sequence (Q9Y605 whole entry, looked up): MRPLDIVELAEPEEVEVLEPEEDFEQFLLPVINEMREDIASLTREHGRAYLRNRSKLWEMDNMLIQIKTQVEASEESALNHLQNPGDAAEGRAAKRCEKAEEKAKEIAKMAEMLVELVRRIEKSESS
UniProt Q8N6M0, sequence (Q8N6M0 whole entry, looked up): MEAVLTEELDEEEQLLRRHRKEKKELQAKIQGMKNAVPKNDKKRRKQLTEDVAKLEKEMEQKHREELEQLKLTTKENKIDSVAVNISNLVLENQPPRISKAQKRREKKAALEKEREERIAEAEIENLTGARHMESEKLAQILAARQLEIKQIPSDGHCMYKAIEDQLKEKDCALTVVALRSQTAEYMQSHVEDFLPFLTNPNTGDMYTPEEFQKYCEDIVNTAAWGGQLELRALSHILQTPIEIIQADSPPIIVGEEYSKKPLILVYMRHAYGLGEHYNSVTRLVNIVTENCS
UniProt O75438, sequence (O75438 whole entry, looked up): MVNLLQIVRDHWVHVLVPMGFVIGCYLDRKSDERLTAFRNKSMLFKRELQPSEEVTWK

Compound in the assay: C#Cc1cccc(Nc2ncnc3cc(OCCOC)c(OCCOC)cc23)c1 [erlotinib]
Nature of the assay: log2 fold change, soluble protein after heating vs DMSO (PISA); higher = thermal stabilisation; K562 cells, 10 uM, 30 min; active = over 0.2 and 3.5 SD of the protein, either way, in both replicates (recomputed). The method, boiled down: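 Quantification of soluble protein used TMTpro 16plex LC-MS/MS, with channel sums equalised. Samples were the supernatant after 21,000xg for 90 min of pooled aliquots from K562 cells (2×10^6 cells/mL) treated with 10 μM compound for 30 min, heated for 3 min over 48°C-58°C, and extracted in PBS with 0.5% NP-40 at 4°C. Values, from duplicates, describe thermal stability against control samples on a log2 fold-change scale.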
Take NPC1 (UniProt O15118): the log2 fold change was 0.027.

In the case of NFX1 (UniProt Q12986), the log2 fold change is 0.065. For NME7 (UniProt Q9Y5B8), the log2 fold change was 0.166. Then NOP53 (UniProt Q9NZM5), with -0.201.

On to OAT (UniProt P04181), for which the log2 fold change was 0.063.

Turning to NDUFS4 (UniProt O43181), the log2 fold change was -0.001. The value for OTUD6B (UniProt Q8N6M0) was 0.053; that for NDUFB8 (UniProt O95169) was -0.026; that for NISCH (UniProt Q9Y2I1) was 0.141. Then OSBPL3 (UniProt Q9H4L5), with 1.67 (active); and NFYB (UniProt P25208), with 0.092; and NA isoform 3 (UniProt Q4G0T1), with 0.019. Then NUMB (UniProt P49757), with 0.016; and NFATC3 (UniProt Q12968), with 0.121. With NAGPA (UniProt Q9UK23), the log2 fold change was 0.046. The value for OXSR1 (UniProt O95747) was 0.042; that for MTHFD1 (UniProt P11586) was 0.06.

Consider OTULIN (UniProt Q96BN8), for which the log2 fold change was -0.023. Then NEK3 (UniProt P51956), with 0.003. Then MRPS15 (UniProt P82914), with -0.061; and NMRAL1 (UniProt Q9HBL8), with 0.239. The value for MON2 isoform 5 (UniProt Q7Z3U7) was 0.034. Consider NPM3 (UniProt O75607), for which the log2 fold change was -0.083. Then ORC5 (UniProt O43913), with 0.089. The value for MLST8 (UniProt Q9BVC4) was -0.021; that for MON1B (UniProt Q7L1V2) was 0.016. The value for NRDC isoform 2 (UniProt O43847) was -0.016; that for NDUFA12 (UniProt Q9UI09) was -0.014; that for MORC2 (UniProt Q9Y6X9) was 0.105. In the case of NDUFB1 (UniProt O75438), the log2 fold change is -0.015. Then NCKAP1 isoform 2 (UniProt Q9Y2A7), with -0.019; and MTHFS (UniProt P49914), with 0.01. Then NUP205 (UniProt Q92621), with 0.047; and MT-ATP6 (UniProt P00846), with 0.207. The value for NELFCD (UniProt Q8IXH7) was 0.096; that for MLX (UniProt Q9UH92) was 0.038. For the target MRFAP1 (UniProt Q9Y605), the log2 fold change is -0.007. The value for NSMCE2 (UniProt Q96MF7) was -0.076. The value for NNMT (UniProt P40261) was 0.037.

Values taken from the supplement of paper PMC10849652.
